“And” between values parts separate entries of the source, which are not always exact repeats. Equal entries are not always repeated. Some compounds were tested as several samples or in several runs, with calls that do not always agree. The source made the active and inactive calls. Rule for the calls: active = hit-call score of the fitted dose curve at least 0.9, where 1 is the maximum; inactive = score below 0.9.

The AC50 is the midpoint of the concentration-response curve, whichever way the signal moves.

Read-out in the first assay: ATP-citrate lyase (ACLY), ACLY (gene 47)
The experiment in a line: LTEA_HepaRG_ACLY: Life Technologies and Expression Analysis (LTEA) Assay for ATP-citrate lyase (ACLY) using HepaRG (AID 2283466). Conditions: mRNA level, 48 h; actives raise or lower the signal. An outline of the steps: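 Differentiated HepaRG cells exposed 48 h in serum-free induction medium to eight half-log concentrations up to 100 uM in 0.5% DMSO, duplicates. Transcript measured by Fluidigm TaqMan qRT-PCR, normalized to ACTB, GAPDH, POLR2A; bidirectional fit versus DMSO.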
Consider `CCOCN(C(=O)CCl)c1c(C)cccc1CC`, for which the outcome was inactive.
Consider `CCCN(CCOc1c(Cl)cc(Cl)cc1Cl)C(=O)n1ccnc1`, for which the concentration at half-maximal activity (AC50) is 12.5 µM (active).
On to `Cc1[nH]c(=O)n(C(C)(C)C)c(=O)c1Cl`, for which the compound was called inactive.
On the same count and under the same terms, as for `CC(C)OC(=O)Nc1cccc(Cl)c1`, the entry is “inactive”.
Still for that read-out and setting: as for `CCC(C)(NC(=O)c1cc(Cl)c(C)c(Cl)c1)C(=O)CCl` (stereo not drawn), the entry is “inactive”; as for `CNC(=O)CSP(=S)(OC)OC`, “inactive”.
Take `CC1(c2ccc(Oc3ccccc3)cc2)OC(=O)N(Nc2ccccc2)C1=O` (stereo not drawn): the AC50 is 3.66 µM (active).
On to `CNC(=O)Oc1cccc(N=CN(C)C)c1`, for which the compound was called inactive.

Read-out in a further assay: Peroxisomal acyl-coenzyme A oxidase 1 (ACOX1) gene, ACOX1 (gene 51)
The experiment in a line: LTEA_HepaRG_ACOX1: Life Technologies and Expression Analysis (LTEA) Assay for Peroxisomal acyl-coenzyme A oxidase 1 (ACOX1) gene using HepaRG (AID 2283467). Conditions: mRNA level, 48 h; actives raise or lower the signal. A digest of the protocol: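 HepaRG cells, plated 48 h then switched to serum-free induction medium, were exposed in duplicate for 48 h to 8-point half-log concentrations up to 100 uM in 0.5% DMSO. ACOX1 mRNA was measured by qRT-PCR, normalized to ACTB/GAPDH/POLR2A, and fitted bidirectionally versus DMSO.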
For `CNC(=O)/C=C(\C)OP(=O)(OC)OC`, the result was inactive.
Still for that read-out and setting: as for `N#Cc1c(Cl)c(Cl)c(Cl)c(C#N)c1Cl`, the entry is “inactive”; as for `CC1(C)C(C=C(Cl)Cl)C1C(=O)OC(C#N)c1ccc(F)c(Oc2ccccc2)c1` (stereo not drawn), “inactive”; as for `O=C(NC(=O)c1c(F)cccc1F)Nc1ccc(OC(F)(F)C(F)OC(F)(F)F)c(Cl)c1` (stereo not drawn), “inactive”.
Take `O=C(Nc1ccccc1)Nc1cnns1`: the half-maximal activity concentration (AC50) is 50 µM (active).
In the case of `O=S(=O)(O)C(F)(F)C(F)(F)C(F)(F)C(F)(F)C(F)(F)C(F)(F)C(F)(F)C(F)(F)F`, the result was inactive.
Take `CCc1ccc(C(=O)NN(C(=O)c2cc(C)cc(C)c2)C(C)(C)C)cc1`: the compound was called inactive.
The same measure, in the same setting: the same measure for `COP(=O)(OC)OC=C(Cl)Cl`: “inactive”.
Turning to `CC[C@H](C)[C@H]1O[C@]2(C=C[C@@H]1C)C[C@@H]1C[C@@H](C/C=C(\C)[C@@H](O[C@H]3C[C@H](OC)[C@@H](O[C@H]4C[C@H](OC)[C@@H](O)[C@H](C)O4)[C@H](C)O3)[C@@H](C)/C=C/C=C3\CO[C@@H]4[C@H](O)C(C)=C[C@@H](C(=O)O1)[C@]34O)O2` (tested in a mixture with another compound), the AC50 is 30.2 µM (active).
For `Clc1ccccc1-c1nnc(-c2ccccc2Cl)nn1`, the call was inactive.
Still for that read-out and setting: the same measure for `CNC(=O)Oc1ccccc1OC(C)C`: “inactive”; for `O=C1c2ccccc2C(=O)N1SC(Cl)(Cl)Cl`: “inactive”.
Regarding `CCOC1Oc2ccc(OS(C)(=O)=O)cc2C1(C)C` (stereo not drawn), the half-maximal activity concentration (AC50) was 60.8 µM (active).
Turning to `O=C(O)CCCOc1ccc(Cl)cc1Cl`, the AC50 is 20.5 µM (active).
For `CC(C)(C)C(O)/C(=C\c1ccc(Cl)cc1Cl)n1cncn1` (stereo not drawn), the AC50 was 50 µM (active).
Still for that read-out and setting: as for `CCOCN(C(=O)CCl)c1c(C)cccc1CC`, the figure is 78.9 µM (active); as for `CCCN(CCOc1c(Cl)cc(Cl)cc1Cl)C(=O)n1ccnc1`, 50 µM (active).
On to `Cc1[nH]c(=O)n(C(C)(C)C)c(=O)c1Cl`, for which the outcome was inactive.
Turning to `CC(C)OC(=O)Nc1cccc(Cl)c1`, the compound was called inactive.
On to `CCC(C)(NC(=O)c1cc(Cl)c(C)c(Cl)c1)C(=O)CCl` (stereo not drawn), for which the AC50 was 85.1 µM (active).
For `CNC(=O)CSP(=S)(OC)OC`, the compound was classed as inactive.
With `CC1(c2ccc(Oc3ccccc3)cc2)OC(=O)N(Nc2ccccc2)C1=O` (stereo not drawn), the AC50 was 26.7 µM (active).
For the compound `CNC(=O)Oc1cccc(N=CN(C)C)c1`, the call was inactive.

Read-out in the next assay: Alkaline Phosphatase, Placental (ALPP) gene, ALPP (gene 250)
The experiment in a line: LTEA_HepaRG_ALPP: Life Technologies and Expression Analysis (LTEA) Assay for Alkaline Phosphatase, Placental (ALPP) gene using HepaRG (AID 2283468). Conditions: mRNA level, 48 h; actives raise or lower the signal. A digest of the protocol: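 Differentiated human HepaRG cells were plated and cultured 48 h, then exposed in duplicate for 48 h in serum-free induction medium to eight half-log concentrations from 100 uM in 0.5% DMSO. ALPP mRNA was measured by TaqMan qRT-PCR, normalized to ACTB, GAPDH, POLR2A.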
Regarding `CNC(=O)/C=C(\C)OP(=O)(OC)OC`, the outcome was inactive.
Same read-out and setting: as for `CC1(C)C(C=C(Cl)Cl)C1C(=O)OC(C#N)c1ccc(F)c(Oc2ccccc2)c1` (stereo not drawn), the entry is “inactive”; as for `O=C(NC(=O)c1c(F)cccc1F)Nc1ccc(OC(F)(F)C(F)OC(F)(F)F)c(Cl)c1` (stereo not drawn), “inactive”.
Take `O=C(Nc1ccccc1)Nc1cnns1`: the half-maximal activity concentration (AC50) was 78.6 µM (active).
On to `O=S(=O)(O)C(F)(F)C(F)(F)C(F)(F)C(F)(F)C(F)(F)C(F)(F)C(F)(F)C(F)(F)F`, for which the AC50 is 36.6 µM (active) and 50 µM (active) and 48 µM (active); the result was inactive.
Consider `CCc1ccc(C(=O)NN(C(=O)c2cc(C)cc(C)c2)C(C)(C)C)cc1`, for which the AC50 is 50 µM (active).
In the case of `COP(=O)(OC)OC=C(Cl)Cl`, the call was inactive.
With `CC[C@H](C)[C@H]1O[C@]2(C=C[C@@H]1C)C[C@@H]1C[C@@H](C/C=C(\C)[C@@H](O[C@H]3C[C@H](OC)[C@@H](O[C@H]4C[C@H](OC)[C@@H](O)[C@H](C)O4)[C@H](C)O3)[C@@H](C)/C=C/C=C3\CO[C@@H]4[C@H](O)C(C)=C[C@@H](C(=O)O1)[C@]34O)O2` (tested in a mixture with another compound), the AC50 was 9.57 µM (active).
As to `Clc1ccccc1-c1nnc(-c2ccccc2Cl)nn1`, the result was inactive.
Still for that read-out and setting: as for `O=C1c2ccccc2C(=O)N1SC(Cl)(Cl)Cl`, the entry is “inactive”.
In the case of `CCOC1Oc2ccc(OS(C)(=O)=O)cc2C1(C)C` (stereo not drawn), the AC50 was 43.6 µM (active).
Take `O=C(O)CCCOc1ccc(Cl)cc1Cl`: the compound was classed as inactive.
Regarding `CC(C)(C)C(O)/C(=C\c1ccc(Cl)cc1Cl)n1cncn1` (stereo not drawn), the AC50 was 22 µM (active).
For the compound `CCOCN(C(=O)CCl)c1c(C)cccc1CC`, the outcome was inactive.
On to `CCCN(CCOc1c(Cl)cc(Cl)cc1Cl)C(=O)n1ccnc1`, for which the AC50 was 35.6 µM (active).
Take `Cc1[nH]c(=O)n(C(C)(C)C)c(=O)c1Cl`: the outcome was inactive.
The same measure, in the same setting: the same measure for `CC(C)OC(=O)Nc1cccc(Cl)c1`: “inactive”; for `CCC(C)(NC(=O)c1cc(Cl)c(C)c(Cl)c1)C(=O)CCl` (stereo not drawn): “inactive”; for `CNC(=O)CSP(=S)(OC)OC`: “inactive”.
With `CC1(c2ccc(Oc3ccccc3)cc2)OC(=O)N(Nc2ccccc2)C1=O` (stereo not drawn), the AC50 is 11.2 µM (active).
In the case of `CNC(=O)Oc1cccc(N=CN(C)C)c1`, the compound was classed as inactive.

These data come from PubChem BioAssay (EPA / NIEHS).
